In PubChem BioAssay:
Active and inactive are the calls of the source.

test: changes in parasitized red cell lysis, either direction – P. falciparum Indochina, OD700, 3 h, PSAC antagonist project, primary screen (AID 1156); conditions: P. falciparum-infected erythrocytes, osmotic lysis, higher = more signal, called active from +8 up or from −8 down

z-score, inactive:
C=C(C)c1cc2c(c(CCCCCC)n1)[Si](C(C)C)(C(C)C)OC2 -0.0223, COc1ccc(NC(=O)O[C@H]2[C@H](OC(=O)Nc3ccccc3)[C@H](OC(=O)Nc3ccccc3)[C@@H](OC)O[C@@H]2CO)cc1 -0.329, CCCCC(O)C1C=CC2C(=O)N(c3ccccc3)C(=O)C2N1Nc1ccc(C(C)C)cc1 (stereo not given) 0.39, [N-]=[N+]=NCc1ccccc1C[C@@]1(C(=O)N2CCOCC2)N=C(c2ccc(OCCCO)cc2)O[C@@H]1c1ccccc1 2.37, CC(c1ccccc1)C(O)C1C=CC2C(=O)N(c3ccccc3)C(=O)C2N1Nc1ccc([N+](=O)[O-])cc1 (stereo not given) 0.283, COc1ccc(CN(C2=CC[C@@]3(C(N)=O)C(=O)C(Cl)=C(Cl)C(=O)[C@@]3(C#N)C2)S(=O)(=O)c2ccc(Br)cc2)cc1 -1.94, COC(=O)CCCCCCC(=O)Nc1ccc(NC(=O)CCCC[P+](c2ccccc2)(c2ccccc2)c2ccccc2)cc1 1.95, CC(C)N1C(=O)C[C@@](C(=O)NCCCN(C)C)(c2ccc([N+](=O)[O-])cc2)[C@H]1c1ccc(CO)cc1 1.82, CCOC(=O)C1=CC[C@@H](c2ccc(OCc3ccccc3)c(OC)c2)N(S(=O)(=O)c2ccc(C)cc2)[C@H]1c1ccc(SC)cc1 0.692, COC(=O)c1c2oc(c1C(=O)OC)C(=O)N(C)Cc1cn(nn1)C[C@H](Cc1ccccc1)NC(=O)N[C@H](CO)CC2 -0.119
